# Experimental data: PubChem BioAssay AID1159580 (chemical genetic matrix, 2015)
# In all, about 5,500 compounds went through this assay and about 2,000 (36%) were called active. Inconclusive results (about 18%) are left out. The list shows a part of the results. Values without a mark were called inactive. Cut-off read from the data, not from the text of the source: active = normalized growth mostly below about 0.91 (no sharp cut-off); inconclusive = no clear call, values can overlap the other calls; inactive = mostly above about 0.92.
# Experiment: chemical genetic growth profiling, strain panel (AID 1159580);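 note: tested at 20 µM; growth read once vehicle control cultures reached saturation at 30 °C; 1 = growth at the plate median or of vehicle wells; lower values mean less growth of the strain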
# Conditions: S. cerevisiae deletion strains, growth OD
# [1] = locus YDR150W, strain NUM1, active compounds read low
# [2] = locus YGR078C, strain PAC10, active compounds read low
# [3] = locus YNL153C, strain GIM3, active compounds read low
# [4] = locus YAR019C, strain CDC15, active compounds read low
# [5] = locus YBL105C, strain PKC1, active compounds read low
# [6] = locus YBR135W, strain CKS1, active compounds read low
# [7] = locus YBR136W, strain MEC1, active compounds read low
# [8] = locus YBR160W, strain CDC28, active compounds read low
# [9] = locus YDL017W, strain CDC7, active compounds read low
# [10] = locus YDL028C, strain MPS1, active compounds read low
# [11] = locus YDL101C, strain DUN1, active compounds read low
# [12] = locus YDL108W, strain KIN28, active compounds read low
# [13] = locus YDL132W, strain cdc53, active compounds read low
# [14] = locus YDL214C, strain PRR2, active compounds read low
# [15] = locus YDR052C, strain DBF4, active compounds read low
# [16] = locus YDR054C, strain cdc34, active compounds read low
# [17] = locus YDR226W, strain ADK1, active compounds read low
# [18] = locus YDR477W, strain SNF1, active compounds read low
# [19] = locus YER123W, strain YCK3, active compounds read low
# [20] = locus YER133W, strain GLC7, active compounds read low
# [21] = locus YFL009W, strain cdc4, active compounds read low
# [22] = locus YFL029C, strain CAK1, active compounds read low
# [23] = locus YFR003C, strain YPI1, active compounds read low
# [24] = locus YFR019W, strain FAB1, active compounds read low
# [25] = locus YFR028C, strain CDC14, active compounds read low
# [26] = locus YGR040W, strain KSS1, active compounds read low
# [27] = locus YGR052W, strain FMP48, active compounds read low
# [28] = locus YGR092W, strain DBF2, active compounds read low
# [29] = locus YHR030C, strain SLT2, active compounds read low
# [30] = locus YHR079C, strain IRE1, active compounds read low
# [31] = locus YHR082C, strain KSP1, active compounds read low
# [32] = locus YHR205W, strain SCH9, active compounds read low
# [33] = locus YIL147C, strain SLN1, active compounds read low
# [34] = locus YJL095W, strain BCK1, active compounds read low
# [35] = locus YJL128C, strain PBS2, active compounds read low
# [36] = locus YJL157C, strain FAR1, active compounds read low
# [37] = locus YJR016C, strain ILV3, active compounds read low
# [38] = locus YJR066W, strain TOR1 (second series), active compounds read low
# [39] = locus YJR066W, strain TOR1, active compounds read low
# [40] = locus YKL048C, strain ELM1, active compounds read low
# [41] = locus YKL067W, strain YNK1, active compounds read low
# [42] = locus YKL101W, strain HSL1, active compounds read low
# [43] = locus YKL193C, strain SDS22, active compounds read low
# [44] = locus YKL203C, strain TOR2, active compounds read low
# [45] = locus YLR113W, strain HOG1, active compounds read low
# [46] = locus YLR133W, strain CKI1, active compounds read low
# [47] = locus YLR403W, strain SFP1, active compounds read low
# [48] = locus YML070W, strain DAK1, active compounds read low
# [49] = locus YMR001C, strain CDC5, active compounds read low
# [50] = locus YMR205C, strain PFK2 (second series), active compounds read low
# [51] = locus YMR277W, strain FCP1, active compounds read low
# [52] = locus YNL006W, strain LST8, active compounds read low
# [53] = locus YNL020C, strain ARK1, active compounds read low
# [54] = locus YNL161W, strain CBK1, active compounds read low
# [55] = locus YNL183C, strain NPR1, active compounds read low
# [56] = locus YNL207W, strain RIO2, active compounds read low
# [57] = locus YNL222W, strain SSU72, active compounds read low
# [58] = locus YNL307C, strain MCK1 (second series), active compounds read low
# [59] = locus YOL078W, strain AVO1, active compounds read low
# [60] = locus YOL136C, strain PFK27, active compounds read low
# [61] = locus YOR061W, strain CKA2, active compounds read low
# [62] = locus YOR329C, strain SCD5, active compounds read low
# [63] = locus YPL031C, strain PHO85, active compounds read low
# [64] = locus YPL153C, strain RAD53, active compounds read low
# [65] = locus YPL204W, strain HRR25, active compounds read low
# [66] = locus YPL209C, strain IPL1, active compounds read low
# [67] = locus YPL256C, strain CLN2, active compounds read low
# [68] = locus YPR025C, strain CCL1, active compounds read low
# [69] = locus YPR106W, strain ISR1, active compounds read low
# [70] = locus YPR111W, strain DBF20, active compounds read low
# [71] = strain NNK1, active compounds read low
# [72] = strain TSCII, active compounds read low
compound,measurement,setting,value
C[C@]12N[C@H](Cc3ccccc31)c1ccccc12,normalized growth,"locus YAL040C, strain CLN3, active compounds read low",1.04
same,normalized growth,"locus YCL061C, strain MRC1 (second series), active compounds read low",0.988
same,normalized growth,[1],1
same,normalized growth,"locus YDR363W, strain ESC2, active compounds read low",0.953
same,normalized growth,"locus YER002W, strain NOP16, active compounds read low",0.964
same,normalized growth,[2],0.973
same,normalized growth,"locus YMR307W, strain GAS1, active compounds read low",1
same,normalized growth,"locus YNL128W, strain TEP1, active compounds read low",0.992
same,normalized growth,[3],0.978
same,normalized growth,"locus YNL175C, strain NOP13, active compounds read low",0.98
same,normalized growth,"locus YNL197C, strain WHI3, active compounds read low",0.957
same,normalized growth,"locus YNL224C, strain SQS1, active compounds read low",0.979
same,normalized growth,"locus YOR083W, strain WHI5 (second series), active compounds read low",0.995
O=C(CCn1c(=O)oc2ccccc21)Sc1ccc(C(F)(F)F)cc1,normalized growth,[4],0.931
same,normalized growth,[5],0.962
same,normalized growth,[6],0.957
same,normalized growth,[7],0.941
same,normalized growth,[8],0.951
same,normalized growth,[9],0.967
same,normalized growth,[10],0.925
same,normalized growth,[11],0.975
same,normalized growth,[12],0.94
same,normalized growth,[13],0.965
same,normalized growth,[14],0.793
same,normalized growth,[15],0.961
same,normalized growth,[16],0.936
same,normalized growth,[17],0.951
same,normalized growth,[18],0.742
same,normalized growth,[19],0.677
same,normalized growth,[20],0.876
same,normalized growth,[21],0.917
same,normalized growth,[22],0.937
same,normalized growth,[23],0.97
same,normalized growth,[24],0.942
same,normalized growth,[25],0.958
same,normalized growth,[26],0.7
same,normalized growth,[27],0.774
same,normalized growth,[28],0.473 (active)
same,normalized growth,[29],0.318 (active)
same,normalized growth,[30],0.479 (active)
same,normalized growth,[31],0.781
same,normalized growth,[32],0.792
same,normalized growth,[33],0.935
same,normalized growth,[34],0.838
same,normalized growth,[35],0.929
same,normalized growth,[36],0.703
same,normalized growth,[37],0.966
same,normalized growth,[38],0.418 (active)
same,normalized growth,[39],0.587
same,normalized growth,[40],0.897
same,normalized growth,[41],0.779
same,normalized growth,[42],0.834
same,normalized growth,[43],0.955
same,normalized growth,[44],0.937
same,normalized growth,[45],0.848 (active)
same,normalized growth,[46],0.779
same,normalized growth,[47],0.799
same,normalized growth,[48],0.879
same,normalized growth,[49],0.938
same,normalized growth,[50],0.882
same,normalized growth,[51],0.919
same,normalized growth,[52],0.954
same,normalized growth,[53],0.783
same,normalized growth,[54],0.962
same,normalized growth,[55],0.778
same,normalized growth,[56],0.949
same,normalized growth,[57],0.935
same,normalized growth,[58],0.557 (active)
same,normalized growth,[59],0.951
same,normalized growth,[60],0.851
same,normalized growth,[61],0.607 (active)
same,normalized growth,"locus YOR119C, strain RIO1, active compounds read low",0.922
same,normalized growth,[62],0.965
same,normalized growth,[63],0.732
same,normalized growth,[64],0.552 (active)
same,normalized growth,[65],0.813
same,normalized growth,[66],0.971
same,normalized growth,[67],0.83 (active)
same,normalized growth,[68],0.956
same,normalized growth,[69],0.956
same,normalized growth,[70],0.93
same,normalized growth,[71],0.96
same,normalized growth,[72],0.931
N#Cc1cccc(Cn2c(=O)oc3ccccc32)c1,normalized growth,"locus YAL013W, strain DEP1, active compounds read low",0.988
same,normalized growth,"locus YBR229C, strain ROT2, active compounds read low",0.991
same,normalized growth,[11],0.977
same,normalized growth,[1],0.998
same,normalized growth,"locus YEL061C, strain CIN8, active compounds read low",0.989
same,normalized growth,[2],1
same,normalized growth,"locus YGR229C, strain SMI1, active compounds read low",0.985
same,normalized growth,[29],0.907
same,normalized growth,"locus YHR087W, strain rtc3, active compounds read low",0.988
same,normalized growth,"locus YJL187C, strain SWE1, active compounds read low",0.996
same,normalized growth,"locus YJR043C, strain POL32, active compounds read low",1
same,normalized growth,"locus YJR075W, strain HOC1, active compounds read low",0.986
same,normalized growth,"locus YKL190W, strain CNB1, active compounds read low",1
same,normalized growth,"locus YLR039C, strain RIC1, active compounds read low",1.04
same,normalized growth,"locus YLR058C, strain SHM2 (second series), active compounds read low",0.998
same,normalized growth,"locus YLR085C, strain ARP6, active compounds read low",1.11
same,normalized growth,"locus YLR262C, strain YPT6, active compounds read low",1.01
same,normalized growth,"locus YML094W, strain GIM5, active compounds read low",0.972
same,normalized growth,"locus YMR219W, strain ESC1, active compounds read low",0.993
same,normalized growth,"locus YMR263W, strain SAP30, active compounds read low",0.995
same,normalized growth,[3],0.998
same,normalized growth,"locus YNL298W, strain CLA4 (second series), active compounds read low",0.996
same,normalized growth,"locus YNL322C, strain KRE1, active compounds read low",0.984
same,normalized growth,"locus YNR030W, strain Alg12, active compounds read low",0.977
same,normalized growth,"locus YOL006C, strain TOP1, active compounds read low",1.04
same,normalized growth,"locus YPL055C, strain LGE1, active compounds read low",1.01
same,normalized growth,"locus YPL241C, strain CIN2, active compounds read low",1.06
same,normalized growth,"locus YPR135W, strain CTF4, active compounds read low",1
O=C(CCn1c(=O)oc2ccccc21)Sc1ccc(Cl)cc1Cl,normalized growth,[4],0.894
same,normalized growth,[5],0.935
same,normalized growth,[6],0.914
same,normalized growth,[7],0.913
same,normalized growth,[8],0.895 (active)
same,normalized growth,[9],0.942
same,normalized growth,[10],0.884 (active)
same,normalized growth,[11],0.971
same,normalized growth,[12],0.897
same,normalized growth,[13],0.9
same,normalized growth,[14],0.359 (active)
same,normalized growth,[15],0.936
same,normalized growth,[16],0.748 (active)
same,normalized growth,[17],0.899
same,normalized growth,[18],0.222 (active)
same,normalized growth,[19],0.278 (active)
same,normalized growth,[20],0.435 (active)
same,normalized growth,[21],0.905
same,normalized growth,[22],0.878
same,normalized growth,[23],0.917
same,normalized growth,[24],0.311 (active)
same,normalized growth,[25],0.914
same,normalized growth,[26],0.289 (active)
same,normalized growth,[27],0.306 (active)
same,normalized growth,[28],0.164 (active)
same,normalized growth,[29],0.149 (active)
same,normalized growth,[30],0.253 (active)
same,normalized growth,[31],0.281 (active)
same,normalized growth,[32],0.286 (active)
same,normalized growth,[33],0.92
same,normalized growth,[34],0.229 (active)
same,normalized growth,[35],0.907
same,normalized growth,[36],0.503 (active)
same,normalized growth,[37],0.915
same,normalized growth,[38],0.197 (active)
same,normalized growth,[39],0.227 (active)
same,normalized growth,[40],0.745 (active)
same,normalized growth,[41],0.597 (active)
same,normalized growth,[42],0.433 (active)
same,normalized growth,[43],0.903
same,normalized growth,[44],0.348 (active)
same,normalized growth,[45],0.221 (active)
same,normalized growth,[46],0.387 (active)
same,normalized growth,[47],0.205 (active)
same,normalized growth,[48],0.519 (active)
same,normalized growth,[49],0.911
same,normalized growth,[50],0.662 (active)
same,normalized growth,[51],0.873 (active)
same,normalized growth,[52],0.91
same,normalized growth,[53],0.383 (active)
same,normalized growth,[54],0.923
same,normalized growth,[55],0.249 (active)
same,normalized growth,[56],0.908
same,normalized growth,[57],0.892
same,normalized growth,[58],0.196 (active)
same,normalized growth,[59],0.918
same,normalized growth,[60],0.45 (active)
same,normalized growth,[61],0.334 (active)
same,normalized growth,"locus YOR231W, strain MKK1, active compounds read low",0.251 (active)
same,normalized growth,[62],0.936
same,normalized growth,[63],0.342 (active)
same,normalized growth,[64],0.216 (active)
same,normalized growth,[65],0.402 (active)
same,normalized growth,[66],0.922
same,normalized growth,[67],0.255 (active)
same,normalized growth,[68],0.923
same,normalized growth,[69],0.944
same,normalized growth,[70],0.92
same,normalized growth,[71],0.935
same,normalized growth,[72],0.898
